# S1P4 ag: S1P4 receptor agonists, primary screen, cell-based | Sphingosine 1-phosphate receptor 4 (Homo sapiens), O95977 | S1P4-expressing cell line, agonist reporter assay | activation, % at 4.98 µM | 220,000 tested, 0.35% active | AID 1509, 2009; in the data active = activation above about 11%
# RAM network inh: inhibitors of the yeast RAM network, primary screen, dse1pr::URA3 reporter, 5-FOA selection; inhibition, % at 50 µM; 190,000 tested, 1.8% active; AID 868, 2007; S. cerevisiae dse1pr::URA3 reporter, 5-FOA growth OD615, 2 d; analog-sensitive cbk1-as2 kinase mutant strain;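 active = inhibition above a set limit, 3 SD over mean compound inhibition, cut at about 8.4% in these data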;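 note: inhibition rescues growth on 5-FOA so higher OD means more RAM inhibition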
# KCC2 mod: KCC2 cotransporter modulators, thallium flux, primary screen, cell-based, HEK293 KCC2, FluoZin-2 fluorescence, MLSMR | B-score of Tl+ flux slope (higher = more flux/activation; lower = inhibition) at 10 µM | KCC2 cells, thallium flux FluoZin-2 fluorescence | 190,000 tested, 2.2% active;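 active = thallium flux slope and its plate-corrected score both differing from the plate sample mean at a set confidence after two filtering rounds, in either direction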;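 note: slope of fluorescence scaled to starting intensity during 10 to 20 s after thallium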
# ROMK mod: ROMK potassium channel modulators, primary screen, cell-based, thallium flux, MLSMR library; ATP-sensitive inward rectifier potassium channel 1 (Homo sapiens), P48048; B-score at 10 µM; 130,000 tested, 2% active; Tet-inducible ROMK, thallium flux fluorescence; actives lie on both sides;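 active = signal ratio slope over the read window, or its plate-corrected B-score, at least 3 SD from the plate mean, either direction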;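 note: B-score of the F/F0 ratio slope over 7 to 12 s after thallium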
# S1P4 antagonist: S1P4 receptor antagonists, primary screen, cell-based | S1P4-expressing cells, antagonist mode, reporter read-out | inhibition, % at 4.98 µM | 220,000 tested, 0.26% active; in the data active = inhibition above about 29%
# S1P3 antag: S1P3 receptor antagonists, primary screen, cell-based. inhibition, % at 4.98 µM. 170,000 tested, 0.27% active. CHO S1P3 NFAT-BLA reporter, FRET fluorescence, antagonist mode. Sphingosine 1-phosphate receptor 3 (Homo sapiens), Q99500;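 active = inhibition above the plate cutoff, the mean inhibition of test wells on that plate plus 3 SD, cut at about 28% in these data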;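 note: cells challenged with S1P at its EC80 of 0.8 µM; blue over green emission ratio from cleaved BLA substrate after 4 h stimulation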
# ROMK retest: ROMK channel modulator hit retest, confirmation, cell-based, thallium flux, duplicate, resupplied hits; fluorescence ratio; stronger effect = lower value; normalized thallium flux (F/F0 slope) at 10 µM; shares compounds with ROMK mod; 3,000 tested, 54% active; AID 1917, 2009;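 active = Flux at 10 µM at least 3 SD below or above vehicle control mean in one or both replicates; inconclusive = no clear call, values can overlap the other calls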
# Numbers stand for hits; n = inactive; u = inconclusive; x = not tested or not shown. This is a sample that favours compounds with a hit; in the whole collection about 5.1% have one here.
SMILES,S1P4 ag,RAM network inh,KCC2 mod,ROMK mod,S1P4 antagonist,S1P3 antag,ROMK retest
C=CCNC(=S)Nc1ccc(F)cc1F,n,n,n,n,n,n,x
Cc1ccccc1Nc1nc(N)nc(COC(=O)c2cccc(S(=O)(=O)NCc3ccccc3)c2)n1,n,n,n,-3.84,n,n,0.0473
Cc1ccc2c(c1)SC1=NC(c3ccccc3)(C(F)(F)F)NC(=O)N12 (stereo not given),n,n,n,x,n,x,x
O=C(O)c1ccc(-c2nc(-c3ccc(Cl)c(Cl)c3)cs2)cc1,n,n,n,3.07,n,n,n
O=C(CN1CCN(S(=O)(=O)c2ccc(Cl)s2)CC1)N1CCOCC1,n,x,n,-3.2,n,n,n
CCOC(=O)c1cc2ccccc2n1CCN(CC)CC,n,n,n,4.96,n,x,u
NS(=O)(=O)c1ccc(CCNC(=O)c2ccc(C#CC3(O)CCCCC3)cc2)cc1,n,n,n,n,n,n,n
CCCCCCn1c(=O)[nH]c2nc3cc(N)ccc3nc2c1=O,n,n,n,x,n,n,x
COC(=O)[C@H](Cc1c[nH]c2ccccc12)NC(=O)Nc1ccccc1OC,n,x,n,n,n,n,x
Cc1ccc(C(=O)C2CCN(CC(=O)N3CCN(c4ccc(F)cc4)CC3)CC2)cc1,n,n,n,n,n,n,x
c1ccc(N2CCOCCOCCOCCOCCOCC2)cc1,n,n,n,-6.7,n,n,n
CN=C1c2c(-c3ccccc3)c3cc(OC)ccc3n2CCN1C,n,n,x,-3.69,n,x,0.0668
CN(C(=O)COC(=O)COc1ccc(Cl)cc1)C1CCCCC1,n,n,n,x,n,n,n
CCn1ncc(C2=NOC(C(=O)NCc3ccccc3)C2)c1C (stereo not given),n,n,n,3.1,n,n,n
Cc1ccc(CN2CCN(Cc3nc4ccccc4nc3C)CC2CCO)cc1 (stereo not given),n,x,n,x,n,n,x
O=C(NCc1cccs1)c1cc(-c2ccccc2)nc2ccccc12,n,n,n,n,n,n,x
Cn1c(SCC(=O)Nc2ccc(NC(=O)c3cccs3)cc2)nnc1-c1ccncc1,n,n,n,x,n,x,x
CCCC(C(=O)NCc1ccco1)N(C(=O)CNS(=O)(=O)c1ccccc1)c1ccccc1OC (stereo not given),n,n,x,-4.19,n,n,0.0585
Cc1cccc(-n2c(C)cc(/C=C3\C(=N)N4N=C(CC(C)C)SC4=NC3=O)c2C)c1,n,n,n,n,n,n,x
NC1=NC(c2cccc(O)c2)n2c(nc3ccccc32)N1 (stereo not given),n,n,x,n,n,n,x
CN(C)CCNC(=O)/C(=C/c1ccc(-c2cccc(Cl)c2)o1)NC(=O)c1ccccc1,n,n,n,-3.65,n,n,0.0559
N#C/C(=C\c1ccncc1)c1nc2ccccc2c(=O)[nH]1,n,n,n,-4.9,n,n,0.051
O=C(O)c1ccccc1C1=Nc2ccc(O)cc2Oc2cc(O)ccc21,n,n,n,x,n,n,0.0543
COc1ccc(/C(C)=N/NC(=O)Cn2nc([N+](=O)[O-])cc2C)cc1,n,x,x,x,n,n,x
CC(=O)NC(=S)Nc1ccc(S(=O)(=O)Nc2ncccn2)cc1,n,x,n,x,n,n,x
SMILES,S1P4 ag,RAM network inh,KCC2 mod,ROMK mod,S1P4 antagonist,S1P3 antag,ROMK retest
Cc1cccc(OCCCN2C(=O)C(=O)c3cc(C)ccc32)c1,n,n,n,n,n,n,x
CC(=O)/C(=C/c1ccccc1)C(=O)Nc1ccccc1C,n,n,n,-3.6,n,n,0.048
O=[N+]([O-])c1cc(S(=O)(=O)N2CCCCCC2)ccc1F,n,n,n,x,n,n,0.0538
c1ccc(OCCn2cnc3ccccc32)cc1,n,n,x,-2.17,n,n,0.0667
CCCCCCCn1c(C)nnc1-c1cnn(C)c1N,n,n,n,n,n,n,x
CN(C)CCCN(CCCN(C)C)C(=S)Nc1ccc(S(=O)(=O)N2CCOCC2)cc1,n,x,n,n,n,n,x
Cc1ccc(S(=O)(=O)N2CC3CCCC2C3)cc1 (stereo not given),n,x,n,x,n,n,x
Cc1ccc(S(=O)(=O)/N=C2/NC(=O)/C(=C/c3ccccc3)S2)cc1,n,n,n,-4.6,n,n,0.051
COC(=O)c1c(NC(=O)CSc2nnc3ccccn23)sc2c1CCC2,n,n,n,n,n,n,x
COC(=O)C/C=C/[C@@H](C)[C@@H](/C=N/OCC[C@@H]1C=C[C@H](OC(C)=O)[C@@H](COC(C)=O)O1)NS(=O)(=O)c1ccc(C)cc1,n,n,n,n,n,n,x
OC(Cc1cccnc1)(Cc1cccnc1)c1cc2ccccc2[nH]1,n,n,n,n,n,n,x
COc1cccc(-c2cc(C(=O)NCc3cccs3)no2)c1,n,x,n,-2.08,n,n,n
COC(=O)c1cc([N+](=O)[O-])c(-n2cncn2)c([N+](=O)[O-])c1,n,n,n,-7.8,n,n,0.043
CCN1C(=O)c2cccc3c(S(=O)(=O)Nc4ccccc4OC)ccc1c23,n,n,n,x,n,n,0.062
COc1ccc(C=O)cc1COc1ccc(F)cc1F,n,n,n,x,n,x,x
CC(=O)c1cccc(NC(=O)C(OC(=O)/C=C/c2ccc3c(c2)OCO3)c2ccccc2)c1 (stereo not given),n,n,n,n,n,x,x
O=C(NNC1=Nc2cccc3cccc1c23)c1ccc(Br)cc1,n,n,n,-3.4,n,n,n
CCn1c(-c2ccc(F)cc2)n[nH]c1=S,n,n,n,x,n,n,x
Cc1cc(-c2nn(-c3ccccc3F)cc2CN2CCN(c3ccncc3)CC2)c(C)s1,n,n,x,-3.05,n,n,0.0635
CCOC(=O)Cc1ccc(NCc2ccc(Cl)cc2)cc1,n,n,n,n,n,n,x
CCCCOc1ccc(Br)cc1CSC(=N)N,n,n,n,-3.95,n,n,0.0575
CC1CCC(C(C)C)C(OC(=O)Cn2c(-c3ccc(Cl)cc3)[n+](C)c3ccccc32)C1 (stereo not given),n,x,n,-8,n,n,0.043

# From PubChem BioAssay
